Rab9 prom act – qHTS Assay for Rab9 Promoter Activators | AID 485297, 2010 | Potency, µM (highest dose often 9.22 µM), most hits filed as activators | 2.8% of 320,000 active | Huh7 Rab9 promoter-luciferase reporter, luminescence, 24 h; note: nearly all actives have a fitted effect of over 60% in size
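Huh7 reporter line, Rab9 promoter upstream of luciferase. Compound exposure 24 h at 37 °C in reduced-serum medium with 10% FBS. Read-out: luminescence.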
FLuc modulator – qHTS profiling assay for firefly luciferase inhibitor/activator using purifed enzyme and Km concentrations of substrates (counterscreen for miR-21 project); Potency, µM (top dose mostly 57.5 µM), hits mostly inhibitors; purified FLuc, Km substrates, luminescence inhibition; Luciferin 4-monooxygenase (Photinus pyralis), P08659; 6.9% of 360,000 active; note: nearly all actives have a fitted effect of over 55% in size
Target sequence (P08659 whole entry, looked up): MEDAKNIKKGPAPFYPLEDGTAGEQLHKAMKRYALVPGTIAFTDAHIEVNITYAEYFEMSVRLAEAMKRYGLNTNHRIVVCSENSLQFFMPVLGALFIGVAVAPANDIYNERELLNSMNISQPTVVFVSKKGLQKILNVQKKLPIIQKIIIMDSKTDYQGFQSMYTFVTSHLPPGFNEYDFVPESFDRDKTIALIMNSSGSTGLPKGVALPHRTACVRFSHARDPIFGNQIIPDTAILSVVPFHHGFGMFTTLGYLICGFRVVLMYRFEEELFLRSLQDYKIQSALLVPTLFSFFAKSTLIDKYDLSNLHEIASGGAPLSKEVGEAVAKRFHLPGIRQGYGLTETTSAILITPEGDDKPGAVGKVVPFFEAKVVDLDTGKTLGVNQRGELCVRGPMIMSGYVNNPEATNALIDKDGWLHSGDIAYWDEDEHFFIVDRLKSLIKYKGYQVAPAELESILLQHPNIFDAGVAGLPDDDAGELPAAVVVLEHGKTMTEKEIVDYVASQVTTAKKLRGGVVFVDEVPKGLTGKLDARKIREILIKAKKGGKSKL
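Purified P. pyralis luciferase, 10 nM final, with Km-level 10 uM D-luciferin and 10 uM ATP in 50 mM Tris acetate pH 7.5, 10 mM Mg acetate, 0.01% Tween-20, 0.05% BSA; 6-point qHTS titration about 60 µM downward; luminescence read.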
ELG1 repair inh – qHTS screen for small molecules that inhibit ELG1-dependent DNA repair in human embryonic kidney (HEK293T) cells expressing luciferase-tagged ELG1. AID 504467, 2011. Potency, µM (series often up to 46.1 µM), most hits filed as inhibitors. HEK293T ELG1-luciferase reporter, luminescence, 16 h; DNA damage induced by 5-fluorouridine. 2.3% of 330,000 active; note: nearly all actives have a fitted effect of over 55% in size
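Overnight (16 hr) co-exposure of 2,000 cells/well to 5-fluorouridine and compound at 37 °C preceded detection. Luciferase was quantified via ONE-Glo luminescence; loss of signal denotes inhibition.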
ELG1 genotoxic – qHTS screen for small molecules that induce genotoxicity in human embryonic kidney (HEK293T) cells expressing luciferase-tagged ELG1; HEK293T ELG1-luciferase reporter, luminescence, 16 h; Potency, µM (series often up to 46 µM), usual class: activators; 1.3% of 330,000 active; AID 504466, 2011; note: nearly all actives have a fitted effect of over 60% in size
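Genotoxic stress is detected as increased luminescence from luciferase-tagged ELG1 in HEK293T cells, measured with ONE-Glo after a 16 hr treatment at 37 °C.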
SMN2 splice up – qHTS Assay for Enhancers of SMN2 Splice Variant Expression; HEK293 SMN2-luciferase splicing reporter, luminescence, 30-36 h; Potency, µM (doses to about 46.1 µM), hits mostly activators; 2.8% of 210,000 active; note: nearly all actives have a fitted effect of over 55% in size
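HEK293 cells carry an SMN2 minigene-luciferase reporter in which exon 7 inclusion puts luciferase in frame. Cells were seeded at 2000 cells/well, attached for 10-12 hours, then exposed to compounds for 30-36 hours at 37C before ONE-Glo luminescence.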
NPC1 prom act – qHTS Assay for NPC1 Promoter Activators | 2.4% of 320,000 active | Potency, µM (highest dose often 9.22 µM), usual class: activators | Huh7 NPC1 promoter luciferase reporter, 24 h; note: nearly all actives have a fitted effect of over 60% in size
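Cells: Huh7 expressing luciferase under the NPC1 promoter, 1500/well. Seeded 2 h, compound added, incubated 24 h at 37 °C. Luciferase reagent, 10 min ambient, then luminescence.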
Numbers stand for hits; . = inactive; ? = inconclusive; / = no result given; [ ] = remark or other dose. The list is not random: actives were taken first. Their share in the collection is about 9.2%. Calls come from the whole dose curve; as a rule, active = well fitted curve in the direction sought with a large enough effect; inconclusive = small, poorly fitted or top-dose-only effect, or another doubt; inactive = no such curve, though single readings can be large; an effect the other way counts as inactive or inconclusive.

SMILES	Rab9 prom act	FLuc modulator	ELG1 repair inh	ELG1 genotoxic	SMN2 splice up	NPC1 prom act
Cc1cc2nc(/C(C#N)=C\c3ccc(-c4ccccc4C(=O)O)o3)[nH]c2cc1C	.	1.5µM	.	.	/	.
O=C1/C(=C/c2ccccc2[N+](=O)[O-])COc2ccccc21	.	17µM	?	.	.	.
COc1ccccc1OCCNC(=O)c1c(-c2ccccc2Cl)noc1C	.	.	.	.	/	.
COc1ccc(-c2nc(-c3ccc(NC(=O)c4ccc(Br)o4)cc3)no2)cc1OC	.	?	?	?	.	.
CCOC(=O)c1cccc(NC(=O)c2cc(CN3CCOCC3)on2)c1	/	.	/	/	/	/
COc1ncc2nc(-c3ccc(F)cc3)c(=O)n(CCC#N)c2n1	/	/	/	/	.	/
O=C(CSc1ccccc1C(=O)O)Nc1ccc2c(c1)OCO2	.	?	.	.	/	.
COc1cccc(/C=N/NC(=O)c2ccc(=O)[nH]n2)c1O	.	3.4µM	.	.	/	.
Nc1ccc(S(=O)(=O)Nc2nccc(/C=C/c3ccc([N+](=O)[O-])cc3)n2)cc1	.	.	?	.	/	.
COC(=O)[C@@H]1C=C[C@H](C)[C@H](CCOc2ccccc2)O1	/	/	/	/	.	/
CCC(C)(C)NC(=O)CN(C(=O)CCC(=O)Nc1nccs1)c1cccc(C)c1C	.	.	.	.	/	.
Cc1cc2nc(-c3cccnc3SCC(=O)NC(C)C)[nH]c2cc1C	2.24µM	2.69µM	?	23.1µM	11.2µM	2.82µM
COc1ccc(NC(=O)c2cccc(N3C(=O)c4cccc([N+](=O)[O-])c4C3=O)c2)cc1	.	8.5µM	?	.	/	.
Cc1ccc(-n2ncc3c(=O)n(CC(N)=O)cnc32)cc1C	.	.	?	.	/	.
Cc1cc(C)n(CC(=O)N/N=C/c2cccs2)n1	.	17µM	?	.	.	.
Oc1c(C(c2ccccc2)N2CCC3(CC2)OCCO3)sc2nc(-c3ccco3)nn12 (stereo unspecified)	/	.	/	/	/	/
Cc1nc(-c2ccc3c(c2)CCC(=O)N3)cs1	?	16.9µM	?	?	/	?
CC1CCN(c2ccc([N+](=O)[O-])cc2C(=O)NCC2CCCO2)CC1 (stereo unspecified)	.	.	.	.	/	.
Cc1csc2c(N3CCN(C(=S)Nc4ccc(F)cc4F)CC3)ncnc12	.	24µM	?	.	/	.
CCC(C)(C)NC(=O)C1CCCN(S(=O)(=O)c2ccc3c(c2)CC(C)N3C(=O)C2CC2)C1 (stereo unspecified)	.	.	.	.[9.26 µM]	/	.
COc1ccc2cc(-c3ccsc3)ncc2c1	.	1.9µM	?	?	/	?
O=C(O)c1cccc(-c2ccc(/C=N/NC(=O)C3COc4ccccc4O3)o2)c1 (stereo unspecified)	.	24µM	?	.	.	.
Cc1nc(SCC(=O)Nc2ccc(S(=O)(=O)N3CCOCC3)cc2)c2c(C)c(C)sc2n1	/	/	16.4µM	.	/	/
COc1ccc2c(c1)c(=O)cc(-c1ccccc1)n2C	.	24µM	?	?	?	.
CCCCC(=O)Nc1cccc(-c2csc(-c3ccccc3)n2)c1	.	?	.	.	?	.
SMILES	Rab9 prom act	FLuc modulator	ELG1 repair inh	ELG1 genotoxic	SMN2 splice up	NPC1 prom act
O=C(CSc1nnnn1C1CC1)N1CCN(c2ccccc2F)CC1	.	.	.	.	/	.
O=C(/C=C/c1ccccc1)Nc1cccc(S(=O)(=O)Nc2ccccc2F)c1	.	6.75µM	.	.	.	.
CCCC(=O)Nc1nc2ccc(NC(=O)c3ccc(Br)o3)cc2s1	.	.	?	.	?	.
Cc1c(C)c2ccc(OCC(=O)Nc3ccccn3)c(C)c2oc1=O	.	0.034µM	?	?	/	.
Cc1ccc(-c2nc3cc(NC(=O)C(C)C)ccc3o2)cc1C	0.13µM	0.27µM	?	?	?	0.35µM
O=C(NC1=NCCS1)c1ccccc1	.	.	?	.	/	.
CCOc1ccc(CCNC(=O)c2sc3nc4n(c(=O)c3c2C)CCCC4)cc1OCC	/	.	/	/	/	/
Cc1nnc(NC(=O)c2cccc(NC(=O)C(C)C)c2)s1	.	.	?	.	.	.
Cc1ccc(NC(=O)N2CCc3ccccc3C2)cc1	3.5µM	12µM	?	8.2µM	11µM	2.8µM
Cc1cccc(Nc2nc(C)cc(C)n2)c1	.	.	.	.	/	.
N#Cc1c(NC(=O)C2CC(Cl)=CCC2C(=O)O)sc2c1CCCC2 (stereo unspecified)	.	?	.	.	.	.
O=C(COc1ccc(F)cc1Br)NCC1(N2CCOCC2)CCCCC1	.	/	?	.	/	.
COc1ccc2oc(=O)cc(CN(C)Cc3ccccc3)c2c1	.	.	.	.	/	.
CCOC(=O)c1cc(OC(=O)c2ccccc2C)n(-c2ccccc2)n1	/	.	/	/	.	/
CCCCn1c(N)c(N(CCC(C)C)C(=O)CSc2nnc(Nc3ccccc3)s2)c(=O)[nH]c1=O	.	24µM	?	.	.	.
Clc1ccc(OCc2cc(-c3ccccc3)no2)c(Cl)c1	0.63µM	0.38µM	?	?	0.5µM	0.5µM
COc1ccc(-c2nc(SCC(=O)Nc3cccc(S(N)(=O)=O)c3)n[nH]2)cc1	.	1.7µM	?	.	/	.
CC(C)(C)C(=O)N1CCN(c2nc3ccccc3s2)CC1	?	15.1µM	?	.[9.26 µM]	/	2.51µM
CC(C)(C)n1ncc2c(=O)n(CC(=O)NCc3ccccc3Cl)cnc21	0.4µM	3µM	?	?	11µM	0.4µM
COc1ccc(S(=O)(=O)N2CCCCCC2)cc1NC(=O)CN(C)Cc1ccc2c(c1)OCO2	.	/	21µM	.	/	.
N#Cc1c(NC(=O)CCCC(=O)O)sc2c1CCCCC2	?	2.13µM	?	?	1.26µM	?
COCCc1nc2ccc(C(=O)N(C)Cc3cccc(-n4cccn4)c3)cc2o1	2.8µM	21µM	?	?	/	2.8µM
Cc1cc(N/N=C/c2ccccc2O)nc(N2CCOCC2)n1	.	12µM	.	.	/	.
Cc1cc(OCC(=O)O/N=C(\N)Cc2cccs2)ccc1Br	.	?	.	.	.	.
COc1ccc(C(C)NC(=O)CN(c2cc(OC)ccc2OC)S(=O)(=O)c2ccccc2)cc1 (stereo unspecified)	/	.	/	/	.	/
CCN1CCN(c2cc3c(nn2)Oc2ccccc2N3C)CC1	?	16.9µM	?	?	15.8µM	.
COc1cc2cc(C#N)c(SCC(=O)N3CCOCC3)nc2cc1OC	.	.	.	.	13µM	.
COc1ccccc1C(=O)Nc1ccc2c(c1)CN(Cc1cnc(C)s1)CC2	.	?	?	.	/	.
O=c1ccc(S(=O)(=O)N2CCCC2)cn1Cc1ccc(F)cc1	.	.	.	.	/	.
C/C(CC(=O)Nc1ccccn1)=N\NC(=O)c1ccc(C)cc1	.	.	.	.	.	.
